IL-1B inflam inh = blocks inflammasome-driven IL-1 beta release; THP-1 LPS/ATP IL-1B secretion, AlphaLISA, 16 h; active compounds read low; 4.7% of 360,000 active; activity change, % at 57.5 µM; in the data active = activity change below about -50%; inconclusive = mostly about -30% to -49%
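Secreted IL-1B measured by AlphaLISA bead assay after 16 h compound exposure of THP-1 cells; compounds (final up to 57.5 uM) added 1 h before LPS (250 ng/mL) and ATP (1.25 mM) stimulation; lower signal means less secretion.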
TDP1 cell CPT = DT40-hTDP1 cell growth loss with CPT. chicken DT40 Tdp1-/-;hTDP1 cells + 20 nM CPT, ATP luminescence, 48 h. Potency, µM (titrated, usually from 46.2 µM), inactives show at the highest dose activity change, negative = growth inhibition, usual class: inhibitors. 12% of 420,000 active; also: potency is read from the fitted curve at half-maximal effect; nearly all actives have a fitted effect of over 55% in size
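Chicken DT40 Tdp1-/- cells complemented with human TDP1, 400 cells/well, exposed to compounds plus 20 nM camptothecin for at least 48 h at 37 C; viability read as ATP content by CellTiter-Glo luminescence.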
HT1080 IDH1KD tx = HT-1080 IDH1 knockdown cell toxicity (counter line); HT-1080 IDH1 knockdown viability, ATP luminescence, 48 h; Potency, µM (titrated, usually from 46.1 µM), for inactives: at the highest dose activity, negative = toxicity, usual class: cytotoxic; 2% of 360,000 active;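 also: potency is read from the fitted curve at half-maximal effect; 0% = DMSO wells and -100% = cell-free medium wells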
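CellTiter-Glo luminescence after 48 h compound exposure at 37 degrees C of IDH1-knockdown HT-1080 cells in 5% FBS RPMI. %Activity scaled between DMSO wells and cell-free media wells, with curves fitted and assigned curve classes.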
TDP1 cell noCPT = qHTS for Inhibitors of human tyrosyl-DNA phosphodiesterase 1 (TDP1): qHTS in cells in absence of CPT; DT40 Tdp1-/- hTDP1 cells, no CPT, ATP luminescence, 48 h; AID 686978, 2013; 15% of 420,000 active; Potency, µM (doses to about 46.2 µM), inactives show at the highest dose activity change, negative = growth inhibition, hits mostly inhibitors; also: potency is read from the fitted curve at half-maximal effect; nearly all actives have a fitted effect of over 55% in size
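No-CPT arm: Tdp1-/-;hTDP1 DT40 cells (400/well) plus compounds, incubated ≥48 hr at 37 °C. Readout CellTiter-Glo luminescence.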
HT1080-NT tox = kills 2HG-producing HT-1080-NT fibrosarcoma cells; Potency, µM (highest dose often 46.1 µM), for inactives: at the top dose activity, negative = less viability, usual class: cytotoxic; 1.6% of 360,000 active; HT-1080-NT fibrosarcoma viability, CellTiter-Glo ATP luminescence, 48 h;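 also: NT is the 2HG producing partner of a matched IDH1 knockdown line; potency is read from the fitted curve at half-maximal effect; 0% = DMSO-treated cells and -100% = media-only wells without cells; nearly all actives have a fitted effect of over 55% in size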
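Read-out is CellTiter-Glo luminescence after 10 minutes at room temperature, following 48 hours' compound treatment of HT-1080-NT cells (750 cells/well, RPMI, 5% FBS, 37 degrees C).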
Starred values were filed as active, the others as inactive; ? = inconclusive; nt = no result given; [ ] = dose if it differs, or a comment. Compounds with a hit are over-represented: about 19% of the library has one in this group of screens. Unless noted, calls follow the shape of the dose curve; as a rule, active = well fitted curve in the direction sought with a large enough effect; inconclusive = small, poorly fitted or top-dose-only effect, or another doubt; inactive = no such curve, though single readings can be large; an effect the other way counts as inactive or inconclusive. Unless noted, % is scaled to controls: 0 for no effect and ±100 for the full control effect.

SMILES | IL-1B inflam inh | TDP1 cell CPT | HT1080 IDH1KD tx | TDP1 cell noCPT | HT1080-NT tox
O=C1CC(CC(=O)N2CC3CCCC2C3)(c2cccc(F)c2)C(=O)N1Cc1cccnc1 (stereo unspecified) | nt | ? | nt | 18µM* | nt
CCn1ncc(C2=NOC(C(=O)NCc3ccccc3)C2)c1C (stereo unspecified) | 57 | 1.2µM* | 1.8µM* | 1.6µM* | 2.8µM*
Cc1cc2c(cc1C)NC(=O)CC(c1ccccc1)=N2 | 0 | ? | 13% | ? | 10%
COC(=O)C1=C(C)NC(C)=C(C(=O)OC)C1C(=O)OCC(=O)N1c2ccccc2CC1C (stereo unspecified) | 25 | ? | -2% | -29% | -6%
CCOc1ccc(CSCCNC(=S)Nc2ccc(OC)cc2)cc1 | -3 | ? | -17% | 23µM* | ?
CC(C)n1c(N2CCN(C(=O)N3CCCCC3)CC2)nc2ccccc21 | 13 | 13µM* | 4% | ? | 8%
COCCCN(C(=S)NC(=O)C12CC3CC(CC(C3)C1)C2)c1c(N)n(Cc2ccccc2)c(=O)[nH]c1=O | 10 | -4% | -17% | ? | 0%
CC(=O)Nc1cccc(NC(=O)CSc2ccc(-c3ccccn3)nn2)c1 | 115 | ? | ? | ? | -20%
COc1ccc2c(CNCCc3cccs3)c(C(=O)O)n(Cc3ccc(F)cc3Cl)c2c1 | nt | 8.2µM* | nt | 6.5µM* | nt
O=c1[nH]c2cc3c(cc2cc1CN(CCc1ccccc1)Cc1nnnn1CC1CCCO1)OCO3 (stereo unspecified) | -9 | ? | -4% | 23µM* | 1%[9.24 µM]
CN(Cc1ccco1)C(=O)CN1C(=O)NC(c2ccccc2)(c2ccccc2)C1=O | -6 | -30% | -1% | -26% | -2%
CCOC(=O)c1c(NC(=O)CN2CCCCC2)sc2c1CCN(C(=O)OCC)C2 | -86* | ? | ? | ? | ?
COc1ccc(C2CCCN2C(=S)Nc2ccc(C)c(C)c2)cc1OC (stereo unspecified) | -18 | 9% | 9% | ? | -5%
CCOc1ccccc1CNC(=O)C1CCCN(c2ncnc3onc(-c4ccc(F)cc4)c23)C1 (stereo unspecified) | nt | ? | nt | 21µM* | nt
CCOC(=O)c1cccc(NC(=O)CCc2c(C)nn(-c3ccc(N4CCCCC4)nn3)c2C)c1 | nt | ? | nt | 23µM* | nt
COc1ccccc1C(CC(N)=O)c1ccco1 (stereo unspecified) | 0 | -11% | 8% | -13% | 4%
Cc1ccc(S(=O)(=O)NCc2ccncc2)cc1C(=O)NCC(C)C | 10 | 15µM* | -1% | ? | -10%
CN(CC(=O)Nc1ccc(F)c(Cl)c1)S(=O)(=O)c1cccc2nsnc12 | -22 | 21µM* | -30% | 18µM* | -5%
COc1ccc(C(=O)C2CCCN(Cc3cn(C)nc3-c3ccccc3)C2)cc1F (stereo unspecified) | -15 | ? | -12% | 26µM* | -12%
Cc1ccc(C(O)(C(=O)NNS(=O)(=O)c2ccc(C)cc2)c2ccc(C)cc2)cc1 | -53* | 9% | 1% | -20% | -3%
Cc1cc(NC(=O)C(C)SCC(=O)N(C)CC(=O)Nc2ccc(F)cc2)no1 (stereo unspecified) | 3 | -6% | 5% | 22% | 1%
CCOc1ccc(NCC(=O)c2ccc(C)cc2)cc1 | -81* | ? | -29% | ? | -20%
CCn1cc(C(=O)NCCCOC)c(=O)c2cc(S(=O)(=O)N3CCCC3)ccc21 | -10 | -10% | 0% | 0% | -6%
O=C(CN(Cc1ccccc1)C(=O)CCC(=O)Nc1nccs1)NCc1ccccc1 | 14 | 4% | 10% | 0% | 3%
COc1ccc(S(=O)(=O)Nc2ccccc2)cc1OC | 7 | 9% | 0% | 0% | -7%
O=C(COC(=O)c1ccco1)NCCc1ccc(Cl)cc1 | 7 | 15% | 0% | 5% | 10%
O=C(C[C@@H]1C/C=C/CC[C@@H](Cc2ccc(F)cc2)C(=O)OC[C@H](Cc2ccccc2)NC1=O)N[C@H](CO)Cc1ccccc1 | -18 | 9.2µM* | ? | 5.2µM* | ?
Cc1ccccc1Cn1c(=O)n(CCCCCC(=O)NCc2ccc3c(c2)OCO3)c(=O)c2sccc21 | nt | -86% | nt | -4% | nt

Bioassay records (PubChem)
